High-throughput results as filed in PubChem.
Tg IFNy HTS: T. gondii growth inhibition with IFN-gamma, primary screen, cell-based; actives 3.8% (n = 69,000); AID 1259416, 2018; Toxoplasma gondii growth in IFN-gamma-treated host cells; hits give low values; activity change, negative = inhibition, % (no concentration beside the values); in the data active means activity change below about -70%, passing the limit was not always enough;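 further: host cells are HeLa cells infected with Toxoplasma gondii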
* = called active by the depositor; ! = repeats disagree. The sample as a whole holds a higher share of hits than the screen did.

SMILES	Tg IFNy HTS
Cc1oc(C2CCN(C(=O)Nc3ccccc3)CC2)nc1C(=O)N(C)C	24.0
CCCCCCCc1ccc(C(=O)NC(=S)Nc2cc(C)on2)cc1	-91.9*
O=C(C#Cc1ccccc1)Nc1ccc(OC(F)(F)F)cc1	-58.6
CN(Cc1cc(-c2cccnc2)no1)C(=O)C(=O)c1ccco1	-43.0
COc1ccccc1NC(=O)C(=O)NCCc1csc(-c2ccc(C(F)(F)F)cc2)n1	183.8
Cc1c(C)n(C2CCCC2)c2ncnc(OC3CCN(C(=O)Cc4ccsc4)CC3)c12	-80.4*
Cc1cnc(N2CCC3(CC2)CN(Cc2csc(C)n2)CCO3)nc1	-59.8
CN1c2ccc(-c3ccccc3)cc2[C@@H]2[C@@H](CCN2C(=O)CC2CC2)[C@@H]1CO	-46.5
CCOC(=O)c1cccc(NC(=O)c2ccncc2)c1	25.8
COc1ccc2c(c1)c(C1=C(c3c[nH]c4ccccc34)C(=O)NC1=O)cn2CCCN(C)C	-51.7
CC(=O)N1CCC2(CCOCC2COCC(=O)N(C)C)CC1 (stereo not drawn)	-0.2
O=Nc1c(-c2c(O)[nH]c3cc(Br)ccc23)[nH]c2ccccc12	-91.9*
COC(=O)CC1(C(=O)OC)Oc2ccc(Cl)cc2C(=O)N1c1ccc(F)cc1F (stereo not drawn)	-70.5*
O=C(Nc1ccccc1OCCCc1ccccc1)c1ccccn1	5.1
Cc1ccc(-n2c(Cc3c(C)n[nH]c3C)n[nH]c2=O)cc1C	0.3
Cn1cc(N2C(=O)CCC3C2CCN3C(=O)c2ccccn2)cn1 (stereo not drawn)	-6.0
COc1ccc2c(c1)O[C@H]1c3ccc(OC)cc3OC[C@@H]21	-20.5
CCCOc1ccc2nc(NC(=O)OC)[nH]c2c1	-73.0*!
COc1ccc(-n2c(=O)c(C(=O)NCc3cccc(Cl)c3)c(O)c3cccnc32)cc1	39.2
Cc1nc(C)c(Oc2ccc(Cl)cc2Cl)c(Sc2cccc(C(F)(F)F)c2)n1	-107.1*
CCCN(CC)C(=O)c1ccc2nnc(C3CCN(C(=O)NC(C)C)C3)n2c1 (stereo not drawn)	3.8
Cc1onc(-c2c(F)cccc2Cl)c1C1=NCCO1	10.7
COc1ccc(S(=O)(=O)N2CCn3cnc(COCC4CC4)c3C2)cc1	3.8
COCCN(C)C[C@@H]1CCC[C@@H]2CN(c3ncccn3)C[C@H]21	21.6
CC(C)CN(Cc1ccsc1)C(=O)c1coc(CN2CCOCC2)c1	0.8
SMILES	Tg IFNy HTS
CC(C)C(=O)NC[C@@]12COC[C@@H]1CN(CCOCc1ccccc1)C2	-38.2
CCOC(=O)N1CCC2(CC1)OC(=O)C(C)=C2C(=O)Nc1ccc(F)cc1F	68.8
Cc1oc(-c2ccccc2)nc1-c1c(-c2ccccc2)ncn1CCO	-7.8
CCc1nnc(NC(=O)CSC2=NC(=O)C(NC(C)=O)C(=O)N2)s1 (stereo not drawn)	7.2
COC(=O)c1c(NCc2ccc(OC)c(OC)c2)c2cccc(Cl)c2[nH]c1=O	-50.5
O=C(Nc1ccc(Cl)cc1)OC1CN(C(c2ccccc2)c2ccccc2)C1	-59.0
CC(C)(C)CC(C)(C)NC(=O)C(Sc1ccccc1N)c1ccccc1 (stereo not drawn)	-88.3*
CN(CC1CCCN1C)C(=O)c1cc(CN2CCc3ccccc3C2)on1 (stereo not drawn)	-20.9
CCN1CCC2(CN(CCOC)CC23CCN(Cc2cnn(C)c2)CC3)C1=O (stereo not drawn)	8.0
CC(C)N1C2CCN(Cc3nccn3C)CC2C[C@H]1CN(C)C (stereo partly drawn)	1.5
COCCN1C(=O)CCc2cc(NS(=O)(=O)c3ccc4c(c3)CCC4)ccc21	-63.2
Cc1nc(C(=O)Nc2ccccc2Cl)cc2c1[nH]c1ccccc12	-81.2*
CCN(CC)Cc1cccc(C(=O)Nc2ccccc2CO)c1	4.2
Cc1ccc(-c2nc(CCNC(=O)C(=O)Nc3ccc([N+](=O)[O-])cc3)cs2)cc1	112.8
COc1ccc(-c2coc3cc(O)cc(O)c3c2=O)cc1	173.4
CCn1c(SCc2nc(-c3cccc(C)c3)oc2C)nc2c(=O)[nH]cnc21	93.4
COc1ccc(-c2nc3c(s2)CN(S(=O)(=O)c2ccc(OC)c(OC)c2)CC3)cc1	-16.5
COc1ccccc1NC(=O)N1CC(=O)N2[C@H](CO)[C@@H](c3ccc(C#CC(C)C)cc3)[C@H]2C1	22.9
COc1cc(OC)c(NC(=O)NCC(c2cccnc2)c2c[nH]c3ccccc23)cc1Cl (stereo not drawn)	8.2
CN(C)CCNC(=O)c1cc(-c2cnc(-c3cccc(F)c3)nc2)cn1C	-95.1*
Cc1noc(-c2ccc(Cl)cc2)c1NC(=O)NN1CCCCC1	-32.9
COc1ccc2c3c([nH]c2c1)[C@H](CO)N(C(=O)c1ccc(F)cc1)CC31CCN(S(=O)(=O)c2cccs2)CC1	-57.3
C[C@@]1(c2nc3c(C(N)=O)cccc3[nH]2)CCCN1	3.8
Cc1ccc(C(=O)N(C)Cc2n[nH]c3c2CCC3)cc1NC(=O)C1CC1	0.3
CC(C)N1CC2(CCN(Cc3nccn3C)CC2)c2ccccc21	-3.7
O=C(Nc1ccccc1)OCc1cccc(COC(=O)Nc2ccccc2)c1F	-82.3*
COc1ccc(-c2nc3c(s2)CN(S(=O)(=O)c2cccc(F)c2)CC3)cc1OC	28.7
COc1ccc2cc(CN3CCN(S(=O)(=O)N(C)C)CC3)c(=O)[nH]c2c1	3.1
Cc1cc(C)cc(CN2CCC3(CC2)CCN(c2cncnc2)C3=O)c1	-49.7
